TGFb inhibitor – qHTS for Inhibitors of TGF-b. HepG2 CAGA-GFP TGF-b/SMAD3 reporter, GFP fluorescence, 18 h; TGF-beta stimulated, 500 pg/mL final. Potency, µM (top dose mostly 46.1 µM), hits mostly inhibitors. 1.2% of 410,000 active; further: nearly all actives have a fitted effect of over 65% in size
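Read-out: total well GFP (ex488/em500-530) summed from mean per-cell fluorescence. Cells: HEPG2 CAGA-GFP, 1% FBS DMEM, 18 h at 37 degrees C with 500 pg/mL final TGF-beta. Unstimulated wells served as the full-inhibition control; stimulated DMSO wells = 0%.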
DT40 TDP1 no CPT – qHTS for Inhibitors of human tyrosyl-DNA phosphodiesterase 1 (TDP1): qHTS in cells in absence of CPT; 15% of 420,000 active; AID 686978, 2013; Potency, µM (titrated, usually from 46.2 µM), hits mostly inhibitors; DT40 Tdp1-/- hTDP1 cells, no CPT, ATP luminescence, 48 h; further: nearly all actives have a fitted effect of over 55% in size
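Chicken DT40 Tdp1-/- cells complemented with human TDP1, screened without camptothecin (DMSO vehicle only), 400 cells/well. Compounds pin-transferred, cells incubated at 37 °C for at least 48 hr. Growth read as ATP-dependent luminescence (CellTiter-Glo, 30 min at RT).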
HT1080 IDH1KD tx – qHTS for induction of synthetic lethality in tumor cells producing 2HG: qHTS for the HT-1080-IDH1KD cell line | HT-1080 IDH1 knockdown viability, ATP luminescence, 48 h | Potency, µM (doses to about 46.1 µM), hits mostly cytotoxic | 2% of 360,000 active | AID 686971, 2013
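Knockdown cells (IDH1KD HT-1080) received compounds 2 h after plating at 750 cells/well and were kept 48 h at 37 °C in 5% FBS RPMI. A CellTiter-Glo luminescence read gave % activity for curve fitting.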
HT1080NT lethal – qHTS for induction of synthetic lethality in tumor cells producing 2HG: qHTS for the HT-1080-NT fibrosarcoma cell line; HT-1080-NT fibrosarcoma viability, CellTiter-Glo ATP luminescence, 48 h; AID 686970, 2013; 1.6% of 360,000 active; Potency, µM (series often up to 46.1 µM), hits mostly cytotoxic;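 further: NT is the 2HG producing partner of a matched IDH1 knockdown line; nearly all actives have a fitted effect of over 55% in size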
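Fibrosarcoma NT cells, 750 per well in 5% FBS RPMI, were exposed to compound for 48 hours. Viability: CellTiter-Glo luminescence.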
HepG2 tox – qHTS for Inhibitors of TGF-b: Cytotox Counterscreen | HepG2 CAGA-GFP viability, ATP luminescence, 18 h | Potency, µM (titrated, usually from 46.1 µM), usual class: cytotoxic | 0.76% of 410,000 active
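HepG2 CAGA-GFP cells (1000/well, DMEM with 1% FBS) received compound, then TGF-beta at 500 pg/mL final, and were incubated 18 hours at 37 degrees C. Viability was read by CellTiter-Glo luminescence. Media-only wells were set as complete cell-killing and DMSO as no toxicity.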
DT40 TDP1 CPT – qHTS for Inhibitors of human tyrosyl-DNA phosphodiesterase 1 (TDP1): qHTS in cells in presence of CPT. chicken DT40 Tdp1-/-;hTDP1 cells + 20 nM CPT, ATP luminescence, 48 h. Potency, µM (titrated, usually from 46.2 µM), usual class: inhibitors. 12% of 420,000 active. AID 686979, 2013; further: nearly all actives have a fitted effect of over 55% in size
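Cell growth measured by CellTiter-Glo luminescence after a minimum 48 h, 37 C compound exposure with 20 nM CPT in Tdp1-knockout DT40 cells stably expressing hTDP1, seeded 400/well; qHTS titration format.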
A number is an active result; – = inactive; ? = inconclusive; · = no result given; [ ] = another dose, or the depositor's remark. Rows were chosen to be rich in hits. Some 17% of all compounds tested hit in one or more screens of this group. The call rests on the fitted dose curve; in most records, active means well fitted curve in the direction sought with a large enough effect; inconclusive means small, poorly fitted or top-dose-only effect, or another doubt; inactive means no such curve, though single readings can be large; an effect the other way counts as inactive or inconclusive.

SMILES | TGFb inhibitor | DT40 TDP1 no CPT | HT1080 IDH1KD tx | HT1080NT lethal | HepG2 tox | DT40 TDP1 CPT
CN(C)c1ccc(/C=C/c2sc3ccccc3[n+]2CCCCI)cc1 | ? | 0.71µM | · | · | – | 0.56µM
COc1ncc2ncc(=O)n(C[C@H]3CCCO3)c2n1 | · | – | · | · | · | –
Cn1c(=O)c([N+](=O)[O-])c(Cl)c2ccccc21 | ? | 4.6µM | 5.8µM | 5.8µM | – | 2.6µM
O=C(Cn1ncc2c3ccccc3n(Cc3ccccc3)c2c1=O)N1CCCCCC1 | – | ? | · | · | – | ?
CCOCCc1nnc(NC(=O)CCS(=O)(=O)c2ccccc2)s1 | ? | 9.2µM | ? | – | – | 20.6µM
COc1ccc2ccccc2c1-c1sc(Nc2ccccc2)n[n+]1-c1ccc(F)cc1 | ? | 13µM | ? | ? | 11µM | 21µM
Cc1ccc(S(=O)(=O)N(C)C)cc1NS(=O)(=O)c1ccc(Cl)s1 | – | – | – | – | – | –
COC(=O)[C@@]12C[C@@H](CC(=O)N3CCN(C(=O)c4ccco4)CC3)C(=O)N(Cc3cccc4ccccc34)C1=CCC(C)(C)C2 | · | 18.4µM | 20.6µM | ? | · | ?
C/C(=C\c1ccco1)CN1CCOc2ccc(C(C)(O)COc3ccccc3)cc2C1 (configuration not stated) | · | ? | · | · | · | –[9.04 µM]
Cc1nnsc1S(=O)c1ccc(Cl)c(Cl)c1 (configuration not stated) | – | 14.6µM | ? | ? | – | 10.3µM
O=C(CN1CCCCC1)c1c[nH]c2ccccc12 | – | – | – | – | – | –
CC(C)c1ccc(NC(=O)C2Cc3c(-c4ccc(Cl)cc4)ccnc3O2)cc1 (configuration not stated) | – | 9.2µM | ? | ? | – | 16.4µM
Cc1cc(C)c2[nH]c(O)c(N=NC(=S)NCC3CCCO3)c2c1 (configuration not stated) | – | 6.51µM | – | – | – | 6.51µM
Cc1ccc(OCC(=O)Nc2ccc3nc(SCC(N)=O)sc3c2)cc1 | ? | – | · | · | – | –
Cc1cc(C)cc(-n2c(SCC(N)=O)nc3c(oc4ccccc43)c2=O)c1 | – | 14.6µM | · | · | – | ?
Cc1cc(O)c(-c2ccnc3cc(-c4ccccc4)nn23)cc1Cl | – | ? | · | · | – | ?
CCOc1cc(C2NC(=O)NC(C)=C2C(=O)NCc2ccccc2)c(Cl)cc1O (configuration not stated) | – | – | – | –[9.24 µM] | – | –
CC(=O)Nc1cc2c3c(c1)CCC(=O)N3CCC2 | – | – | – | – | – | –
Cc1ccc(C(=O)Nc2cc3c(cc2N2CCCCC2)n(C)c(=O)n3C)cc1 | – | – | – | – | – | –
NCc1cn(Cc2ccccc2)nc1-c1ccccc1 | – | ? | · | · | – | 11µM
CCOC(=O)c1c(C)oc2c(F)c(F)c(F)c(F)c2c1=O | – | 21µM | ? | ? | – | 16µM
O=C(CCNS(=O)(=O)c1ccc(Br)cc1)NCCc1ccc(Cl)cc1 | – | ? | – | ? | – | ?
Cc1cc(C)c(Cn2c3ccccc3c3cnn(CC(=O)NCCN4CCOCC4)c(=O)c32)c(C)c1 | ? | ? | – | – | – | ?
Cc1ccc(OCC(=O)Nc2ccc(N3CCN(C(=O)c4ccco4)CC3)cc2)cc1 | – | 23.1µM | – | – | – | ?
O=C(COc1ccccc1[N+](=O)[O-])N(Cc1cccc(Br)c1)C1CCS(=O)(=O)C1 (configuration not stated) | – | ? | – | – | – | ?
SMILES | TGFb inhibitor | DT40 TDP1 no CPT | HT1080 IDH1KD tx | HT1080NT lethal | HepG2 tox | DT40 TDP1 CPT
CC(/C=N/NC(=O)CSc1ccccn1)=C\c1ccc(C(C)C)cc1 | – | 10µM | – | – | – | ?
Cc1ccn2c(NCc3ccccc3)c(-c3cccs3)nc2c1 | – | 23µM | – | – | – | 16µM
O=C(Cc1cccs1)NNC(=S)NC(=O)c1ccc(F)c(F)c1 | ? | ? | – | – | – | 21µM
CCN(CC)S(=O)(=O)c1ccc(N2CCN(c3ccccc3OC)CC2)c(N)c1 | – | 7.31µM | ? | ? | – | 9.2µM
COCCN(C)C(=O)c1cnn(-c2nccc(-c3cc(C)sc3C)n2)c1C | · | – | · | · | · | –[9.04 µM]
Cc1ccc(NC(=O)N(Cc2cn(C)c3ccccc23)C2CCCCC2)cc1C | – | 5.2µM | · | · | – | 5.8µM
CCN1CCc2c(sc(NC(=O)c3ccc(S(=O)(=O)N(C)C4CCCCC4)cc3)c2C(N)=O)C1 | ? | ? | · | · | 11µM | ?
CCOc1ccc(-c2c[n+]3c(n2-c2ccccc2)CCCCC3)cc1 | ? | 0.0073µM | 18µM | ? | – | 0.082µM
CCNc1ncnc2c1cnn2C1CCCO1 (configuration not stated) | – | – | – | – | – | –
O=S1(=O)CC(N2CC=CC2)CN1Cc1cn(Cc2cccc(C(F)(F)F)c2)nn1 (configuration not stated) | · | – | – | – | · | –
O=C(Cn1cc(COc2ccc(C(=O)c3ccccc3)cc2)nn1)c1ccc(O)cc1 | – | – | ? | ? | – | –
O=C(Nc1cccc(N2CCC(NCc3cnn(-c4cccc(F)c4)c3)CC2)c1)c1ccncc1 | · | ? | · | · | · | –[9.04 µM]
CC(C)(CNC(=O)c1cccs1)CNC(=O)c1cccs1 | – | – | – | – | – | –
CC(=O)c1ccc(N2CCN(C(=O)c3cccc(Oc4ccccc4)c3)CC2)cc1 | ? | 18µM | – | – | – | 16µM
CNc1nc(Oc2ccc3sc(C)nc3c2)c2sccc2n1 | – | 21µM | ? | – | – | 21µM
COc1cc2c(cc1OC)C(COc1ccc3c(C)cc(=O)oc3c1)N(C(=O)c1ccccc1F)CC2 (configuration not stated) | – | 21µM | · | · | – | ?
O=c1[nH]c(=O)n(-c2ccccc2)c2c1C(C(F)(F)F)(C(F)(F)F)N=C(C1CCCCC1)N2 | – | 23µM | – | – | – | ?
C[C@@H]1CN([C@@H](C)CO)C(=O)CCCn2nncc2CO[C@@H]1CN(C)C(=O)Nc1ccnc(N2CCOCC2)c1 | – | – | – | – | – | –
CC(=O)c1ccc(N2CCN(C(=O)c3cccs3)C(C)C2)c(F)c1 (configuration not stated) | – | 21µM | – | – | – | ?

From PubChem
